This is an account of results in PubChem BioAssay.

Test [1] is described as follows: antimalarial activity against Dd2 strain (AID 2302;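 active = growth inhibition above 50% at the single 2 µM test dose, taken to imply half-maximal potency below 2 µM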;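 note: 0% = DMSO untreated growth and 100% = chloroquine plus artemisinin killed control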). Particulars: P. falciparum Dd2 in RBCs, LDH growth readout, 72 h; at 2 µM; active compounds read high.
Test [2] in a line: human hepatoma cell viability loss – ATP luminescence, cytotoxicity control for P. falciparum antimalarial project, primary screen (AID 2303;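 active = inhibition above 50%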;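 note: 0% = DMSO wells and 100% = digitonin-killed cells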). Particulars: HepG2 viability, 24-48 h, at 10 µM, active compounds read high.
The target in test [3] is L-lactate dehydrogenase (Plasmodium falciparum (isolate CDC / Honduras)) (UniProt Q27743). Nature of the test: PfLDH activity inhibition – cell lysate, 3D7 strain, counter-screen for P. falciparum growth inhibition project (AID 2304).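 Note: 0% = vehicle and 100% = reference inhibitor.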 Particulars: P. falciparum 3D7 crude extract, LDH APAD/NBT absorbance; at 2 µM; active compounds read high.
Sequence of L-lactate dehydrogenase (Plasmodium falciparum (isolate CDC / Honduras)) (Q27743 whole entry, looked up): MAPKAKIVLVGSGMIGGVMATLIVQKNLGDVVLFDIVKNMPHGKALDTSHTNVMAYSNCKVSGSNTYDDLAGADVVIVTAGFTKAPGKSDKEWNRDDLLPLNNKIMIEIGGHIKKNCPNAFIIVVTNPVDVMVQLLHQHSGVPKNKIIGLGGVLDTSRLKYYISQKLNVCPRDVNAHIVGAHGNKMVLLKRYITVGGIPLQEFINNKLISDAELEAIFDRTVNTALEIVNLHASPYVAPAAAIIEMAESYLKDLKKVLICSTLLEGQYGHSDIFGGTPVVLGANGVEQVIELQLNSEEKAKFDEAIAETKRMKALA
A short description of test [4]: inhibition of 3D7 malaria parasite growth – strain 3D7 (AID 2306).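 Note: 0% = DMSO wells and 100% = chloroquine plus artemisinin control wells.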 Particulars: P. falciparum 3D7 erythrocytic growth, LDH absorbance, 72 h; at 2 µM; active compounds read high.
In test [5] the target is Calcium-dependent protein kinase 1 (Plasmodium falciparum (isolate 3D7)) (UniProt P62344). The test can be described thus: PfCDPK1 kinase inhibitors, biochemical, TCAMS library (AID 1159585; cut-off not given, nearly all actives have IC50 up to about 0.98 µM;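 note: inhibitors leave more ATP so luminescence rises with inhibition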). Particulars: recombinant PfCDPK1, Kinase-Glo ATP depletion luminescence.
Sequence of Calcium-dependent protein kinase 1 (Plasmodium falciparum (isolate 3D7)) (P62344 whole entry, looked up): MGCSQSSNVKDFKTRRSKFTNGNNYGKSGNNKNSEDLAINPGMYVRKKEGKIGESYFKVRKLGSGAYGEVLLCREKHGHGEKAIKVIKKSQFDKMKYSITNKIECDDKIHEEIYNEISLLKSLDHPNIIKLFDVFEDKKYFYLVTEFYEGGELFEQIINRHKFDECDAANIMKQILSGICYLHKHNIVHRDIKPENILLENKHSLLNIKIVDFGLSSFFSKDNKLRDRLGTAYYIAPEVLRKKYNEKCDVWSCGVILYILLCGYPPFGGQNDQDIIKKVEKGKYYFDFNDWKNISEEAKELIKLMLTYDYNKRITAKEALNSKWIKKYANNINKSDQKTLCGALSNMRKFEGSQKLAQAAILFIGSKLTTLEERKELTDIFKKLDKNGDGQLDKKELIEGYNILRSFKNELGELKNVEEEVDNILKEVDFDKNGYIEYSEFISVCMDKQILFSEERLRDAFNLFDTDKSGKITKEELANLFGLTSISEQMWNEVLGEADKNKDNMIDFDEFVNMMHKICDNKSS
Test [6] addresses Plasmodium falciparum protein kinase 6 (PK6, PF3D7_1337100) (UniProt Q8IDW1). The test can be described thus: PfPK6 kinase inhibitors, biochemical, TCAMS library (AID 1159586). Particulars: recombinant PfPK6, Kinase-Glo ATP depletion luminescence. A general note: In Kinase-Glo more light means more ATP remaining.
Test [7] concerns the target Protein kinase 7 (PK7), Plasmodium falciparum 3D7 (PF3D7_0213400) (UniProt Q7YTF7). Nature of the test: inhibition of Plasmodium PK7 catalytic activity – biochemical, TCAMS antimalarial set, Kinase-Glo luminescence (AID 1159587). Particulars: recombinant PfPK7, Kinase-Glo ATP depletion luminescence.
Test [8] addresses Calcium-dependent protein kinase 4 (Plasmodium falciparum (isolate 3D7)) (UniProt Q8IBS5). The test can be described thus: PfCDPK4 kinase inhibitors, biochemical, TCAMS library (AID 1159588; cut-off not given, nearly all actives have IC50 up to about 0.91 µM). Particulars: recombinant PfCDPK4, Kinase-Glo ATP depletion luminescence.

Values without a mark were called inactive. For some of these results: Results with a measured potency or affinity are listed apart. The source made the active and inactive calls. Unless noted, the rule behind the calls is not given here.

Sequence of Protein kinase 7 (PK7), Plasmodium falciparum 3D7 (PF3D7_0213400) (Q7YTF7 1-343): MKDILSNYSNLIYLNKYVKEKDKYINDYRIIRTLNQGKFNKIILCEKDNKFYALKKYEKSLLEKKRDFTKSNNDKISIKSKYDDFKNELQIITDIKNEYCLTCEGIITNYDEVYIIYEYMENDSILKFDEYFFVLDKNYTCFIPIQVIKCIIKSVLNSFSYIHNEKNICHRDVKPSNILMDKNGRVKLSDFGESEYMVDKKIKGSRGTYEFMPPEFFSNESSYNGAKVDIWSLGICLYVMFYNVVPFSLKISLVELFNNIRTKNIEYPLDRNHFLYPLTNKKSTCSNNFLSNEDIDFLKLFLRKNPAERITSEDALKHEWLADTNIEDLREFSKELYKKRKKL
Sequence of Plasmodium falciparum protein kinase 6 (PK6, PF3D7_1337100) (Q8IDW1 1-305): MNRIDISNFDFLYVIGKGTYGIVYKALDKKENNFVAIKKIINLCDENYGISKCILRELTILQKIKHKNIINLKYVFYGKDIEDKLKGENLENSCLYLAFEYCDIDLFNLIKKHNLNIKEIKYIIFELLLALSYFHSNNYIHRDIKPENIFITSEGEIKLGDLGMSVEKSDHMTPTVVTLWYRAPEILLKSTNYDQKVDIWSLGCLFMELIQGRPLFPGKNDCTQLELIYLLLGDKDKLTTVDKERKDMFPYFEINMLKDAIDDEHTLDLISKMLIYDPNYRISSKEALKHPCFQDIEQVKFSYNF
Sequence of Calcium-dependent protein kinase 4 (Plasmodium falciparum (isolate 3D7)) (Q8IBS5 whole entry, looked up): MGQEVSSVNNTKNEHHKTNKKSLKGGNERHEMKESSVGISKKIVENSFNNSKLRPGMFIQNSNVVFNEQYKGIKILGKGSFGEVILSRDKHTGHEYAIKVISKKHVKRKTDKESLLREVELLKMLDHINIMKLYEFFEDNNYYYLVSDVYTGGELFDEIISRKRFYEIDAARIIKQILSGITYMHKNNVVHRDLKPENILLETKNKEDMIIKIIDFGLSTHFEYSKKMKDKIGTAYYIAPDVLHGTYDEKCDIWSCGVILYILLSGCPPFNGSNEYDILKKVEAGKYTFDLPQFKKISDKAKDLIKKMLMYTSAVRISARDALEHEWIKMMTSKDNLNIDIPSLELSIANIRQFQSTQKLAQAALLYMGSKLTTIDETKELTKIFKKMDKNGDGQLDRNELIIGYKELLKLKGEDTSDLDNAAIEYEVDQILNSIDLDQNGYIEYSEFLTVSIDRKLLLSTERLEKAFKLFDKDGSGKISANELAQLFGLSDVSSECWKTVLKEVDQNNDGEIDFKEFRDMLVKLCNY

Usually inhibition stands for the drop in the measured response relative to a control, in per cent. In the case of `CC(C)(C)c1ccc(CN2CCC(CNC(=O)c3cc(-c4cccc(Cl)c4)cs3)C2)cc1` (stereo not given), the growth inhibition in test [1] was 83% (active); in test [4] it was 101% (active). Besides, the inhibition in test [2] is 44%; in test [3], 1%. Also, the result in test [5], in test [6], in test [7] and in test [8] was inactive.

Take `Cc1ccc(Cn2c(N3CCC(C(=O)NCc4cccs4)CC3)nc3ccccc32)cc1`: the growth inhibition in test [1] is 71% (active); in test [4], 99% (active). Also, the inhibition in test [2] was -4%; in test [3], -1%. Further, the outcome in test [5], in test [6], in test [7] and in test [8] was inactive.

Consider `CN(C)C(CNC(=O)c1cc(-c2ccncc2)c(-c2ccc(NC(=O)Nc3ccccc3)cc2)o1)c1ccccc1` (stereo not given), for which the growth inhibition in test [1] was 96% (active); in test [4] it was 101% (active). The inhibition in test [2] is 19%; in test [3] it was 4%. Moreover, the outcome in test [5], in test [6], in test [7] and in test [8] was inactive.

As for `CCOc1cc(C)ccc1N1CCN(CCCCNC(=O)c2ccc(NC(=O)c3ccc(Cl)cc3)cc2)CC1`, the figures for the growth inhibition in test [1] and in test [4] were 46% and 100% (active), respectively. Further, the figures for the inhibition in test [2] and in test [3] were 19% and -5%, respectively. Moreover, the outcome in test [5], in test [6], in test [7] and in test [8] was inactive.

On to `Cc1cc(N(C)C)nc(Nc2ccc(NC(=O)C3CCCCC3)cc2)n1`, for which the growth inhibition is 68% (active) in test [1] and 101% (active) in test [4]. Further, the inhibition was 3% in test [2] and -1% in test [3]. Besides, the result in test [5], in test [6], in test [7] and in test [8] was inactive.

Regarding `COc1ccc(NC(=O)/C=C/c2ccc(Cl)c(C(F)(F)F)c2)cc1OCCN(C(C)C)C(C)C`, the growth inhibition was 28% in test [1] and 95% (active) in test [4]. Further, the inhibition in test [2] is 18%; in test [3], -1%. The result in test [5], in test [6], in test [7] and in test [8] was inactive.

For the compound `Cc1ccc(S(=O)(=O)/N=C(\N)NC(N)=O)cc1`, the growth inhibition in test [1] is 2%; in test [4], 94% (active). Further, the inhibition in test [2] is 26%; in test [3], 1%. The result in test [5], in test [6], in test [7] and in test [8] was inactive.

Turning to `COc1cccc(C(=O)Nc2nonc2-c2ccc(OC)c(OC)c2)c1`, the figures for the growth inhibition in test [1] and in test [4] were 50% (active) and 97% (active), respectively. Besides, the inhibition in test [2] was 7%; in test [3] it was -8%. Besides, the result in test [5], in test [6], in test [7] and in test [8] was inactive.

Consider `COc1ccc(O)c(C(=O)c2cnc3c(c2)c(-c2ccc(F)cc2)c(C#N)c(=O)n3C)c1`, for which the growth inhibition was 14% in test [1] and 92% (active) in test [4]. In addition, the inhibition in test [2] is 7%; in test [3], -2%. Also, the result in test [5], in test [6], in test [7] and in test [8] was inactive.

Turning to `CCCc1cc(C(C)=O)ccc1OCCCON1C(N)=NC(N)=NC1(C)C`, the growth inhibition in test [1] and in test [4] was 96% (active) throughout. Also, the figures for the inhibition in test [2] and in test [3] were 61% (active) and 4%, respectively. The outcome in test [5], in test [6], in test [7] and in test [8] was inactive.

Regarding `N#Cc1cccc(NC(=O)Nc2cccc(-c3cccc(-c4nc5ccccc5[nH]4)c3)c2)c1`, the growth inhibition in test [1] was 96% (active); in test [4], 100% (active). Further, the inhibition in test [2] is 46%; in test [3], 3%. In addition, the outcome in test [5], in test [6], in test [7] and in test [8] was inactive.

For the compound `NC1CCN(CCc2ccc(NS(=O)(=O)c3ccc(-c4ccccc4)cc3)cc2)CC1`, the values for the growth inhibition in test [1] and in test [4] were 19% and 100% (active), respectively. Moreover, the inhibition in test [2] was 17%; in test [3], 0%. Also, the outcome in test [5], in test [6], in test [7] and in test [8] was inactive.

Consider `Cc1ccc(CNc2ccc3ncc(-c4cccc(C(=O)NCCN(C)C)c4)n3n2)c(C)c1`, for which the growth inhibition is 78% (active) in test [1] and 100% (active) in test [4]. For the same compound, the values for the inhibition in test [2] and in test [3] were 97% (active) and -3%, respectively. The result in test [5], in test [6], in test [7] and in test [8] was inactive.

In the case of `O=C(Nc1ccc(-c2ccccc2)s1)N[C@H]1CCN(Cc2ccc(OCCCN3CCCCC3)cc2)C1`, the growth inhibition in test [1] is 40%; in test [4] it was 102% (active). In addition, the results for the inhibition in test [2] and in test [3] were 5% and -6%, respectively. Besides, the result in test [5], in test [6], in test [7] and in test [8] was inactive.

Turning to `CCOc1ccc(-n2nc3c(Cl)nnc(-c4ccccc4)c3c2-c2ccccc2)cc1`, the results for the growth inhibition in test [1] and in test [4] were 99% (active) and 96% (active), respectively. Moreover, the results for the inhibition in test [2] and in test [3] were 0% and 9%, respectively. In addition, the outcome in test [5], in test [6], in test [7] and in test [8] was inactive.

For `Oc1ccc(CCCNc2nc(NCc3ccccc3-c3ccccc3)nc(N3CCNCC3)n2)cc1`, the growth inhibition in test [1] is 48%; in test [4], 94% (active). Moreover, the inhibition was 39% in test [2] and 5% in test [3]. The result in test [5], in test [6], in test [7] and in test [8] was inactive.

Regarding `Cc1ccc(-n2nc3ccc(NC(=O)c4ccc([N+](=O)[O-])o4)cc3n2)cc1C`, the values for the growth inhibition in test [1] and in test [4] were 95% (active) and 94% (active), respectively. Moreover, the inhibition in test [2] is 20%; in test [3], -3%. In addition, the result in test [5], in test [6], in test [7] and in test [8] was inactive.

With `Nc1cc(-c2ccc3c(N)nccc3c2)ccc1Cl`, the growth inhibition is 4% in test [1] and 91% (active) in test [4]. The inhibition is 1% in test [2] and -2% in test [3]. Besides, the outcome in test [5], in test [6], in test [7] and in test [8] was inactive.

Turning to `c1ccc(CCNc2ccnc(Nc3ccc4n[nH]nc4c3)n2)cc1`, the values for the growth inhibition in test [1] and in test [4] were 95% (active) and 101% (active), respectively. Besides, the results for the inhibition in test [2] and in test [3] were 33% and -4%, respectively. Moreover, the result in test [5], in test [6], in test [7] and in test [8] was inactive.

In the case of `CCCCCNc1nc(Nc2ccccc2C)nc2ccccc12`, the results for the growth inhibition in test [1] and in test [4] were 30% and 100% (active), respectively. Also, the inhibition in test [2] was 5%; in test [3], -7%. The result in test [5], in test [6], in test [7] and in test [8] was inactive.
